# Measurements: PubChem BioAssay (Tox21)
# Records with an inconclusive call do not appear. Entries that show only a call come without a potency. Active and inactive are the calls of the source. Calls follow the shape of the dose curve; as a rule, active = well fitted activation curve with a large enough effect in the repeat runs; inconclusive = weak or mixed curves; inactive = no such curve, though single readings can be large or run the other way.
# Biological target: Aryl hydrocarbon receptor (Homo sapiens) (UniProt P35869)
# Sequence (P35869 whole entry, looked up): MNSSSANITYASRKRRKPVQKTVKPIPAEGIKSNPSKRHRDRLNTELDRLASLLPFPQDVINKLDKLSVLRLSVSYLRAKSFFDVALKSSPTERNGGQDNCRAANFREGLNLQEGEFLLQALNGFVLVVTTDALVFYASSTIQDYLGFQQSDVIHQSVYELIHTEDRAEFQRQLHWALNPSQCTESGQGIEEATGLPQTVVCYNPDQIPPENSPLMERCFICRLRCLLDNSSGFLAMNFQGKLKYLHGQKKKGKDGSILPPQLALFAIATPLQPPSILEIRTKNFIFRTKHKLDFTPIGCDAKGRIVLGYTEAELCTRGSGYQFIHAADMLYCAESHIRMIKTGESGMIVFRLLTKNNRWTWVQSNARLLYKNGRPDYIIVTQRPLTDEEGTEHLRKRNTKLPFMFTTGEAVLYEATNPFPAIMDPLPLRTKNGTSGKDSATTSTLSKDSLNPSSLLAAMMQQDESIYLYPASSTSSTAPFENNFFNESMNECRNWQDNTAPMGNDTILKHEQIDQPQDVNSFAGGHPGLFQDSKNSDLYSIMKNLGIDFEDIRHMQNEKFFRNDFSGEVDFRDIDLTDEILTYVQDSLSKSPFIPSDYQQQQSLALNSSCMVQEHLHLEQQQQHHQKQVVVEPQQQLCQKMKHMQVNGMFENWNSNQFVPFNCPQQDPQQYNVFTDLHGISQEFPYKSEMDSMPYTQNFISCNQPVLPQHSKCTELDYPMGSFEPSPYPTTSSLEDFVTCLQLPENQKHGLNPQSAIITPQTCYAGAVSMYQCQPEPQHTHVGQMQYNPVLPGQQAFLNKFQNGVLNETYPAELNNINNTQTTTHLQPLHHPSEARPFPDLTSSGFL
# Assay: qHTS assay to identify small molecule that activate the aryl hydrocarbon receptor (AhR) signaling pathway (AID 743085); also: nearly all actives have a fitted effect of over 15% in size;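 as to activation: HG2L7.5c1 human HepG2 liver cells with stably integrated DRE-driven firefly reporter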
# Settings: HepG2 AhR-luc (HG2L7.5c1), luciferase, 24 h; series mostly up to 70.3 µM
# From the text: U.S. Tox21 Program National Center for Advancing Translational Sciences [NCATS] NIH Chemical Genomics Center [NCGC] U.S. Environmental Protection Agency [EPA] National Institutes of Environmental Health Sciences [NIEHS] National Toxicology Program [NTP] U.S. Food and Drug Administration [FDA] Tox21 Assay overview: The Aryl hydrocarbon Receptor (AhR), a member of the family of basic helix-loop-helix transcription factors, is crucial to adaptive responses to environmental changes. AhR mediates cellular responses to environmental pollutants such as aromatic hydrocarbons through induction of phase I and II enzymes but also interacts with other nuclear receptor signaling pathways. A cell based HepG2-AhR-luc assay (HG2L7.5c1 cell line, developed by Dr. Michael S. Denison, University of California at Davis, was used to assess the activation of AhR. HepG2 (human hepatocellular carcinoma) cells were stably transfected with an Ah receptor-responsive firefly luciferase reporter gene plasmid containing 20 dioxin responsive elements and luciferase reporter gene. Increased luciferase activity can be used to identify the compounds that induce AhR activation.
# Tox21 Assay Protocol Summary: 4000 cells in 5 uL/well were dispensed into white wall/solid bottom 1536-well plates using a Multidrop Combi (Thermo Fisher Scientific Inc., Waltham, MA) dispenser. After the assay plates were incubated at 37C for 5 h, 23 nL of compound or DMSO vehicle was transferred to the assay plates by a pintool station (Kalypsys, San Diego, CA). The plates were incubated at 37C for 24 hr. After 1 ul/well of CellTiter-Fluor reagent (Promega, Madison, WI) was added into the assay plates using a Flying Reagent Dispenser (FRD) (Aurora Discovery, CA), the assay plates were incubated at 37C for 30 min. The fluorescence intensity in the plates was measured using a ViewLux plate reader (PerkinElmer, Shelton, CT), followed by the addition of 4 uL of ONE-Glo Luciferase Assay reagent (Promega) using an FRD (Aurora Discovery). After the assay plates were incubated at room temperature for 30 min, luminescence intensity was measured using a ViewLux plate reader (Perkin Elmer).
# Potency is read from the fitted curve at half-maximal effect.
row,Structure (SMILES),Potency
1,COC(=O)c1ccccc1C,inactive
2,CCN(CC)C(=O)c1cc(S(=O)(=O)Cc2ccccc2)c(N2CCC(c3ccccc3)CC2)cc1N(CC)CCN(C)C,inactive
3,C=CC(C)(CCC=C(C)C)OC=O (stereo not given),inactive
4,O=C1C(c2[nH]c3ccc(S(=O)(=O)O)cc3c2O)=Nc2ccc(S(=O)(=O)O)cc21,inactive
5,CCCCC(CC)COC(=O)CCCCC(=O)OCc1ccccc1 (stereo not given),inactive
6,Cc1ccc(C(C)C)cc2c(C)ccc1-2,inactive
7,CC(C(=O)O)c1ccc2c(c1)[nH]c1ccc(Cl)cc12 (stereo not given),inactive
8,O=C(O)Cc1ccccc1Nc1c(Cl)cccc1Cl,inactive
9,CC(=O)OCC=C(C)C,inactive
10,Nc1nc(-c2ccccc2)cs1,24.3 µM (active)
11,CCCNCCC,inactive
12,Cc1ccc(O)c(N)c1,34.4 µM (active)
13,Nc1nc(N)nc(-c2cc(Cl)ccc2Cl)n1,inactive
14,Cc1ccc(N/N=c2\c(=O)cc/c(=N\Nc3ccc(S(=O)(=O)O)cc3)c2=O)c(C)c1,8.63 µM (active)
15,CCCCC(CC)CN1CN(CC(CC)CCCC)CC(C)(N)C1 (stereo not given),inactive
16,CCCCCCCC,inactive
17,CCO[Si](OCC)(OCC)OCC,inactive
18,CC(=O)CC(=O)Nc1ccc(S(=O)(=O)O)cc1,inactive
19,C=CC(=O)Nc1cc2c(Nc3ccc(F)c(Cl)c3)ncnc2cc1OCCCN1CCOCC1,inactive
20,O=C1CCCCCCCCCCCCCCCO1,inactive

row,Structure (SMILES),Potency
1,OC1CCC(C2CCCCC2)CC1 (stereo not given),inactive
2,CCCCCC/C=C\CCCCCCCC(=O)O,inactive
3,CC(N=C(NC#N)Nc1ccncc1)C(C)(C)C (stereo not given),inactive
4,COc1ccc2cc1Oc1ccc(cc1)C[C@H]1c3c(cc4c(c3Oc3cc5c(cc3OC)CCN(C)[C@@H]5C2)OCO4)CCN1C,inactive
5,CCOc1ccc2ccccc2c1C(=O)N[C@@H]1C(=O)N2[C@@H]1SC(C)(C)[C@@H]2C(=O)O,inactive
6,CC1=CCC(=C(C)C)CC1,inactive
7,O[C@@H]([C@H](O)[C@H](O)CBr)[C@H](O)CBr,inactive
8,[Cl][Pt-2]([Cl])([Cl])[Cl],inactive
9,CCC(COC(=O)CCS)(COC(=O)CCS)COC(=O)CCS,inactive
10,O=C(Oc1ccccc1)Oc1ccccc1,inactive
11,Cc1cc(-c2ccc(N=Nc3cc(S(=O)(=O)O)c4ccccc4c3N)c(C)c2)ccc1N=Nc1cc(S(=O)(=O)O)c2ccccc2c1N,inactive
12,O=C1c2ccccc2C(=O)N1SC1CCCCC1,inactive
13,CC(C)CCCCCOC(=O)CCS,inactive
14,CC(C)=CCC1=C(O)c2ccccc2C(=O)C1=O,54.2 µM (active)
15,COc1c(C)c2c(c(O)c1C/C=C(\C)CCC(=O)OCCN1CCOCC1)C(=O)OC2,inactive
16,CNc1ccc([N+](=O)[O-])cc1,54.6 µM (active)
17,COCCOc1cc2cc(C(=O)NC3CCN(C(C)C)CC3)n(CC(=O)Nc3ccc(Cl)cn3)c2cn1,48 µM (active)
18,CCCCNS(=O)(=O)c1ccc(C)cc1,inactive
19,O=C(O)c1ccc2cc(C(=O)O)ccc2c1,inactive
20,O=C(O)CCN(C1(C(=O)NO)CCCC1)S(=O)(=O)c1ccc(Oc2ccc(F)cc2)cc1,inactive
